High-throughput results deposited in PubChem BioAssay by National Center for Advancing Translational Sciences (NCATS).
TGFb inhibitor – blocks TGF-b signaling | hit rate 1.2% among 410,000 | Potency, µM (doses to about 46.1 µM), for inactives: top-dose activity, negative = inhibition, usual class: inhibitors | HepG2 CAGA-GFP TGF-b/SMAD3 reporter, GFP fluorescence, 18 h; TGF-beta stimulated, 500 pg/mL final; note: % is set by controls: 0 for no effect and ±100 for the full control effect; nearly all actives have a fitted effect of over 65% in size
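Per well, imaged GFP fluorescence of HEPG2 CAGA-GFP cells gives the signal; cells get compound, then TGF-beta (500 pg/mL final), 18 h at 37 degrees C; %Activity versus -TGF-beta and +DMSO controls.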
HTT ATP protect – Huntington cell model cytoprotection by ATP luminescence. PC12 HTT-Q103 induced, cytoprotection, ATP luminescence, 40 h. hit rate 0.14% among 230,000. Potency, µM (top dose mostly 56.4 µM), inactives show cytoprotection (ATP increase), usual class: activators. AID 1471; note: % of control where 0% means no effect; nearly all actives have a fitted effect of over 45% in size
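Stable PC12 Q103-GFP cells in serum-supplemented, phenol red-free DMEM; induction by tebufenozide at 100 nM final; compound dose series; cell viability quantified luminescently from ATP.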
HttQ103 aggreg – reduces HttQ103-GFP aggregates in PC12 cells. PC12 HttQ103-GFP aggregates, Acumen cytometry, 40 h. hit rate 1.1% among 220,000. AID 1688. Potency, µM (titrated, usually from 46.1 µM), inactives show top-dose activity change, negative = inhibition, usual class: inhibitors; note: % is set by controls: 0 for no effect and ±100 for the full control effect; nearly all actives have a fitted effect of over 60% in size
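Multiplexed with ATP-based cell death, this channel scores GFP aggregates in PC12 cells expressing inducible HTTex1-Q103-GFP. Induction used 100 nM tebufenozide; compounds were tested in concentration series.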
HepG2 tox – kills HepG2 cells in TGF-b inhibitor counter-screen; HepG2 CAGA-GFP viability, ATP luminescence, 18 h; Potency, µM (titrated, usually from 46.1 µM), inactives show at the highest dose activity change, negative = cytotoxicity, hits mostly cytotoxic; hit rate 0.76% among 410,000
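CellTiter-Glo luminescence gave cytotoxicity after 18 hours at 37 degrees C. The cells were HepG2 CAGA-GFP in 1% FBS DMEM, stimulated with 500 pg/mL TGF-beta after compound addition. %Activity was normalised to no-cell wells (complete cell-killing) and DMSO (no toxicity), and curves were fitted and classified.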
ATXN viability – reduces viability in counter-screen for ATXN expression inhibitors. hit rate 0.49% among 400,000. Potency, µM (highest dose often 56.7 µM), hits mostly cytotoxic. S2 cells (HEK-293 line with an ATXN2-luciferase reporter) viability, CellTiter-Fluor protease fluorescence, 24 h. AID 651635; note: nearly all actives have a fitted effect of over 40% in size
ATXN2 expr inh – reduces ATXN2 reporter expression in HEK-293 cells | HEK-293 ATXN2-luciferase reporter, luminescence, 24 h | AID 1745845 | hit rate 0.72% among 360,000 | Potency, µM (top dose mostly 57 µM), inactives show at the highest dose activity change, negative = inhibition, actives largely listed as inhibitors; note: % is set by controls: 0 for no effect and ±100 for the full control effect; nearly all actives have a fitted effect of over 55% in size
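ATXN2-luciferase reporter cells (luciferase flanked by upstream and downstream ATXN2 gene portions) were treated 24 h at 37 °C with compounds at up to 57 uM. SteadyGlo luminescence gave expression; GF-AFC fluorescence gave viability.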
Starred values were filed as active, the others as inactive; i = inactive; ? = inconclusive; · = not tested or not shown; [ ] = remark or other dose. A selection: hits, their analogues and other compounds. The true share with any hit is near 2.8%. Calls come from the whole dose curve; as a rule, active = well fitted curve in the direction sought with a large enough effect; inconclusive = small, poorly fitted or top-dose-only effect, or another doubt; inactive = no such curve, though single readings can be large; an effect the other way counts as inactive or inconclusive. Potency is the fitted concentration of half-maximal effect.

SMILES	TGFb inhibitor	HTT ATP protect	HttQ103 aggreg	HepG2 tox	ATXN viability	ATXN2 expr inh
CCC(C)Nc1ncnc2c1cnn2Cc1ccc(Cl)cc1 (stereo not drawn)	?	-41%	25µM*	-31%	i	-23%
CCN(CC)c1ccc2c(c1)oc(=O)c1c(Cl)cc(=O)oc12	?	-40%	13µM*	14µM*	?	?
COc1cc(OC)c(NC(=O)c2ccc3c(Cl)c4c(nc3c2)CCCC4)cc1Cl	1%	·	·	8%	i	13%
NCCCC[C@H](NC(=O)[C@@H]1CCCN1C(=O)[C@@H]1CSSC[C@H](NC(=O)CNC(=O)CNC(=O)CN)C(=O)N[C@@H](Cc2ccc(O)cc2)C(=O)N[C@@H](Cc2ccccc2)C(=O)N[C@@H](CCC(N)=O)C(=O)N[C@@H](CC(N)=O)C(=O)N1)C(=O)NCC(N)=O	·	·	·	·	i	·
N#C/C(=C(/O)COC(=O)CSc1ccc(Cl)cc1)c1nc2ccccc2[nH]1	17%	3%[1.9 µM]	-4%	-14%	14µM*	28µM*
Cc1ccc2nc(CS)[nH]c2c1	-9%	·	·	-53%	·	·
Cc1cc[n+](CC(=O)c2ccc(F)cc2)c2ccccc12	21%	·	·	-5%	·	·
Cn1c(CC(=O)Nc2ccccc2F)nnc1SCC(=O)Nc1ccccc1Br	-1%	·	·	11µM*	i	-2%
O=C1c2cccc3cccc(c23)C(=O)N1c1nccs1	5%	-14%	-20%	-4%	i	-4%
N#C/C(=N/Nc1ccc([N+](=O)[O-])cc1)C(=N)N1CCCCC1	-20%	-41%	-2%	-9%	i	89%[11.3 µM]
COC(=O)[C@H]1O[C@@H](c2cc(OC)c(C)c(OC)c2OCc2ccccc2)[C@H](C)[C@H]2O[C@@]12C	·	-61%	·	·	·	·
CCCCCC=CCC=CCCCCCCCC(=O)OCC	·	-32%	-6%	·	i	-5%
C=CC(=O)Nc1cccc(Oc2ccnc3[nH]ccc23)c1	?	·	·	2%	8.9µM*	-33%
CC(C)(C)c1ccc(S(=O)(=O)NCCc2ccncc2)cc1	-2%	-18%	22µM*	-4%	?	-7%
CC(C)=CCc1c2c(c3occ(-c4ccc(O)c(O)c4)c(=O)c3c1O)C=CC(C)(C)O2	10µM*	-67%[10 µM]	·	8.9µM*	?	22µM*
CCC(C)Nc1nc(C)nc2c1oc1ccccc12 (stereo not drawn)	?	?	34%[9.22 µM]	-35%	i	·
CCCCCCCCCCOC(=O)Cn1c(COc2ccccc2)[n+](C)c2ccccc21	11µM*	·	·	-109%	?	·
O=C1c2ccccc2NC(c2ccccc2OCc2ccccc2)N1Cc1ccco1 (stereo not drawn)	?	·	·	-30%	·	·
CC1Cc2ccccc2N1S(=O)(=O)c1cccc(C(=O)NCc2ccncc2)c1 (stereo not drawn)	?	·	·	-31%	i	-13%
Cc1oc(-c2ccccc2Cl)nc1CS(=O)(=O)CC(=O)NC(C)CCc1ccccc1 (stereo not drawn)	10µM*	·	·	-14%	?	?
CC[n+]1c(/C=C/c2ccc(OC)c(OC)c2)ccc2ccccc21	26%	·	·	1%	i	·
CCN(N=O)c1ccc(/C=C/c2ccnc3ccccc23)cc1	-21%	·	·	-33%	·	·
Cc1ccc(C(=O)N2CCN(c3ccc(NC(=O)c4ccc5c(c4)OCCO5)cc3)CC2)cc1	0%	·	·	2%	i	?
COc1ccccc1NC(=O)N1CCN(c2cccc(C(F)(F)F)c2)CC1	-6%	4%	7%	5%	i	-17%
COc1ccc(Oc2ccc(/C=C/C(=O)c3ccc(O)cc3)cc2[N+](=O)[O-])cc1	16µM*	·	13µM*	-98%	·	22µM*
SMILES	TGFb inhibitor	HTT ATP protect	HttQ103 aggreg	HepG2 tox	ATXN viability	ATXN2 expr inh
O=C(NNC(=O)c1ccc(CNS(=O)(=O)c2ccc(F)c(Cl)c2)cc1)c1ccccc1	·	·	·	·	·	-1%
CCCCCCCCCCOC(=O)Cn1c(COc2ccccc2C)[n+](C)c2ccccc21	?	·	·	-98%	?	22µM*
CN(C)c1ccc(/C=C/c2ccnc3ccc([N+](=O)[O-])cc23)cc1	-3%	·	·	-1%	·	·
CN(C)CCCn1c(=O)n(Cc2ccco2)c(=O)c2c3c(sc21)CCCCC3	?	-2%[10 µM]	12%[9.22 µM]	13µM*	i	-17%
CC(c1ccccc1)N1C(=O)c2cccnc2C1=O (stereo not drawn)	2%	·	·	-3%	i	-8%
Cc1[nH]n(-c2ccccc2)c(=O)c1/C=N/NC(=O)c1cccc([N+](=O)[O-])c1	?	-64%[10 µM]	5.6µM*	-67%	?	14µM*
CCCCOC(=O)Cn1c(=O)n(CC(=O)OCCCC)c2ccccc21	-1%	31%	2%[9.22 µM]	-3%	i	8%
O=C(c1ccc(S(=O)(=O)Nc2ccc(F)cc2)cc1)N1CCN(c2ccccn2)CC1	?	-39%	14µM*	-11%	?	?
CC(=O)n1cc(N(C(=O)CCl)c2ccc(C)cc2)c2ccccc21	5.6µM*	-4%[10 µM]	7%[9.22 µM]	5µM*	10µM*	8.9µM*
CCCCCCNC(=O)O[C@H]1Cn2c(=O)ccc(=O)n2[C@@H]2CN(S(=O)(=O)c3ccc(C)cc3)C[C@]12O	?	·	·	-108%	20µM*	14µM*
O=C(Nc1cccc2[nH]ncc12)c1ccc(F)cc1	?	-15%	5µM*	-30%	i	70%
O=C(NC(c1ccccc1)c1c(O)ccc2ccccc12)c1ccccc1Cl (stereo not drawn)	?	-74%	?	-77%	i	?
CN(CCO)C(=O)c1cn(C2CCCN(Cc3cccc4ccccc34)C2)nn1 (stereo not drawn)	·	·	·	·	i	·
Cc1cc(C)n(CC(=O)N2CCC(n3c(C(C)C)nc4cccnc43)CC2)n1	·	·	·	·	i	·
Nc1c(C(=O)NCc2ccc(F)cc2)c2nc3ccccc3nc2n1CCCN1CCOCC1	?	-75%	-36%	18µM*	i	?
CCCCCn1ccc(=N)cc1	-23%	0%[0.074 µM]	?	0%	i	-25%
Cc1cccc(OCCc2nnc(N)s2)c1C	20µM*	6%	-23%	-11%	i	-8%
COc1ccc(O)c(/C=N/NC(=O)c2ccc(CSc3nc(C)cc(C)n3)cc2)c1	?	-10%[10 µM]	5.6µM*	-37%	i	4.5µM*
Cc1ccc(SC/C(O)=C(\C#N)c2nc3ccccc3s2)cc1	25µM*	16%[1.9 µM]	?	-23%	i	16%
Cc1cc(C)n(CC(O)Cn2c3ccc(Cl)cc3c3cc(Cl)ccc32)c(=O)n1 (stereo not drawn)	?	-37%	-26%	-87%	?	32µM*
CN(C)CCCNc1nc2cc(-c3cccc(C(F)(F)F)c3)sc2c(=O)n1C	?	·	·	-93%	32µM*	20µM*
